Test results published in PubChem BioAssay AID1159580 (chemical genetic matrix, 2015).
In all, about 5,500 compounds went through this assay and about 2,000 (36%) were called active. Inconclusive results (about 18%) are left out. No stated cut-off is given here; in the data, active means normalized growth mostly below about 0.91 (no sharp cut-off); inconclusive means no clear call, values can overlap the other calls; inactive means mostly above about 0.92. The list shows a part of the results.

Test: chemical genetic growth profiling, strain panel (AID 1159580);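 further: tested at 20 µM; growth read once vehicle control cultures reached saturation at 30 °C; 1 = growth at the plate median or of vehicle wells; lower values mean less growth of the strain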
Conditions: S. cerevisiae deletion strains, growth OD

Measured: normalized growth

CCCc1cc(OC)c2c(c1)OCO2
inactive: locus YAL021C, strain ccr4, active compounds read low 1.04 | locus YAL026C, strain drs2, active compounds read low 0.988 | locus YAL030W, strain snc1, active compounds read low 0.999 | locus YBL061C, strain skt5, active compounds read low 0.993 | locus YBR009C, strain hhf1, active compounds read low 0.988 | locus YBR023C, strain chs3, active compounds read low 0.991 | locus YBR171W, strain sec66, active compounds read low 0.973 | locus YBR231C, strain swc5, active compounds read low 1.01 | locus YBR279W, strain paf1, active compounds read low 1 | locus YCL011C, strain gbp2, active compounds read low 0.999 | locus YCL016C, strain dcc1, active compounds read low 0.98 | locus YCL069W, strain vba3, active compounds read low 0.996 | locus YCR088W, strain abp1, active compounds read low 0.985 | locus YDL005C, strain med2, active compounds read low 0.975 | locus YDL040C, strain nat1, active compounds read low 0.978 | locus YDR001C, strain nth1, active compounds read low 0.987 | locus YDR069C, strain doa4, active compounds read low 0.994 | locus YDR137W, strain rgp1, active compounds read low 0.94 | locus YDR159W, strain sac3, active compounds read low 0.943 | locus YDR195W, strain ref2 0.974 | locus YDR297W, strain sur2, active compounds read low 0.995 | locus YDR334W, strain swr1, active compounds read low 1.01 | locus YDR335W, strain msn5, active compounds read low 0.988 | locus YDR392W, strain spt3, active compounds read low 0.952 | locus YEL003W, strain gim4, active compounds read low 0.994 | locus YEL037C, strain rad23, active compounds read low 0.998 | locus YEL061C, strain CIN8 (second series), active compounds read low 0.979 | locus YER015W, strain faa2, active compounds read low 0.989 | locus YER016W, strain bim1, active compounds read low 0.977 | locus YER111C, strain swi4, active compounds read low 0.976 | locus YER155C, strain BEM2 (second series), active compounds read low 0.928 | locus YFR010W, strain ubp6, active compounds read low 0.999 | locus YGL167C, strain pmr1, active compounds read low 0.983 | locus YGL173C, strain kem1, active compounds read low 0.987 | locus YGL227W, strain vid30, active compounds read low 0.974 | locus YGL240W, strain doc1, active compounds read low 1 | locus YGL253W, strain hxk2, active compounds read low 0.995 | locus YHR013C, strain ard1, active compounds read low 1.11 | locus YHR027C, strain rpn1, active compounds read low 0.982 | locus YHR030C, strain SLT2, active compounds read low 0.944 | locus YHR079C, strain IRE1, active compounds read low 0.946 | locus YHR142W, strain chs7, active compounds read low 0.974 | locus YJL092W, strain hpr5, active compounds read low 0.985 | locus YJL095W, strain BCK1 (second series), active compounds read low 1 | locus YJL095W, strain BCK1, active compounds read low 1.02 | locus YJL115W, strain asf1, active compounds read low 0.98 | locus YJL129C, strain trk1, active compounds read low 0.992 | locus YJL154C, strain vps35, active compounds read low 0.994 | locus YJL164C, strain tpk1, active compounds read low 1 | locus YJL166W, strain qcr8, active compounds read low 0.985 | locus YJL187C, strain SWE1, active compounds read low 1 | locus YJR066W, strain TOR1, active compounds read low 0.937 | locus YKL160W, strain elf1, active compounds read low 0.983 | locus YKR026C, strain gcn3, active compounds read low 0.971 | locus YKR091W, strain srl3, active compounds read low 0.984 | locus YLL001W, strain dnm1, active compounds read low 0.999 | locus YLL026W, active compounds read low 0.992 | locus YLL041C, strain sdh2, active compounds read low 0.997 | locus YLR027C, strain aat2, active compounds read low 0.984 | locus YLR113W, strain HOG1, active compounds read low 1.04 | locus YLR221C, strain rsa3, active compounds read low 0.989 | locus YLR258W, strain gsy2, active compounds read low 0.998 | locus YLR262C, strain YPT6 (second series), active compounds read low 0.927 | locus YLR320W, strain mms22, active compounds read low 1 | locus YLR342W, strain FKS1, active compounds read low 0.977 | locus YLR357W, strain rsc2, active compounds read low 0.974 | locus YLR370C, strain arc18, active compounds read low 0.984 | locus YLR384C, strain iki3, active compounds read low 0.995 | locus YML120C, strain ndi1, active compounds read low 0.987 | locus YMR058W, strain fet3, active compounds read low 1.02 | locus YMR125W, strain sto1, active compounds read low 0.971 | locus YMR129W, active compounds read low 0.975 | locus YMR205C, strain PFK2, active compounds read low 0.98 | locus YMR231W, strain pep5, active compounds read low 1 | locus YNL071W, strain lat1, active compounds read low 0.998 | locus YNL183C, strain NPR1, active compounds read low 1.01 | locus YNL209W, strain ssb2, active compounds read low 0.967 | locus YNL248C, strain rpa49, active compounds read low 0.989 | locus YNL322C, strain KRE1 (second series), active compounds read low 0.976 | locus YNR049C, strain mso1, active compounds read low 0.992 | locus YOR001W, strain rrp6, active compounds read low 0.999 | locus YOR070C, strain gyp1, active compounds read low 0.997 | locus YOR080W, strain dia2, active compounds read low 0.966 | locus YOR083W, strain WHI5, active compounds read low 0.938 | locus YOR106W, strain vam3, active compounds read low 0.976 | locus YOR231W, strain MKK1, active compounds read low 0.957 | locus YOR265W, strain rbl2, active compounds read low 0.981 | locus YOR270C, strain vph1, active compounds read low 1 | locus YOR290C, strain snf2, active compounds read low 0.995 | locus YPL051W, strain arl3, active compounds read low 0.991 | locus YPL078C, strain atp4, active compounds read low 0.981 | locus YPL106C, strain sse1, active compounds read low 0.976 | locus YPL240C, strain hsp82, active compounds read low 0.974 | locus YPL256C, strain CLN2, active compounds read low 0.953
